Test results as given in the antibiotic and cytotoxicity screens of Wong et al. (2023).
Out of some 39,000 compounds screened, about 1,500 (3.8%) were called active. This excerpt belongs to a sample that is enriched for actives.

The compounds below were run on HSkMC (human skeletal muscle cells) (assay: cytotoxicity call (relative viability < 0.9)). Conditions: 10 µM.

Structure (SMILES) | cytotoxicity call
C[C@@H]1CN([C@@H](C)CO)C(=O)c2cc(NS(=O)(=O)c3ccc(F)cc3)ccc2O[C@@H]1CN(C)Cc1ccc(Oc2ccccc2)cc1 | active
Cc1noc(C)c1S(=O)(=O)N(C)C[C@H]1Oc2ccc(NC(=O)NC3CCCCC3)cc2CC(=O)N([C@@H](C)CO)C[C@H]1C | inactive
C[C@@H]1CN([C@H](C)CO)C(=O)c2cc(NS(=O)(=O)c3ccc(F)cc3)ccc2O[C@@H]1CN(C)Cc1ccc(Oc2ccccc2)cc1 | active
C[C@@H]1CN([C@H](C)CO)S(=O)(=O)c2ccc(-c3cccnc3)cc2O[C@H]1CN(C)C(=O)NC1CCCC1 | inactive
COc1ccc(NC(=O)Nc2ccc3c(c2)C(=O)N([C@@H](C)CO)C[C@H](C)[C@H](CN(C)Cc2ccncc2)OCCCC[C@@H](C)O3)cc1 | inactive
C[C@H](CO)N1C[C@H](C)[C@H](CN(C)CC2CC2)Oc2ccc(NC(=O)CCN3CCOCC3)cc2CC1=O | inactive
C[C@@H]1CCCCO[C@H](CN(C)Cc2ccc3c(c2)OCO3)[C@H](C)CN([C@H](C)CO)C(=O)c2cc(NC(=O)Nc3ccc4c(c3)OCO4)ccc2O1 | inactive
C[C@@H]1CN([C@@H](C)CO)C(=O)c2cccc(NC(=O)Nc3ccc(C(F)(F)F)cc3)c2O[C@H]1CN(C)Cc1ccc(C(=O)Nc2ccccc2N)cc1 | inactive
O=C(C[C@@H]1C[C@@H]2c3cc(NS(=O)(=O)c4ccc(F)cc4)ccc3O[C@@H]2[C@@H](CO)O1)N1CCOCC1 | inactive
C[C@H]1CN([C@@H](C)CO)C(=O)Cc2cc(NC(=O)Nc3ccc(F)cc3)ccc2O[C@H]1CN(C)Cc1ccc(C(F)(F)F)cc1 | active
Cc1cc(C(=O)Nc2cccc3c2O[C@@H](CN(C)S(=O)(=O)c2cn(C)cn2)[C@H](C)CN([C@H](C)CO)C3=O)n(C)n1 | inactive
COc1ccc(S(=O)(=O)Nc2ccc3c(c2)C(=O)N([C@@H](C)CO)C[C@H](C)[C@@H](CN(C)C(=O)Nc2c(C)noc2C)OCCCC[C@@H](C)O3)cc1 | inactive
CC(C)NC(=O)Nc1ccc2c(c1)C(=O)N([C@@H](C)CO)C[C@H](C)[C@H](CN(C)Cc1ccc(C(=O)O)cc1)O2 | inactive
Cc1noc(C)c1NC(=O)N(C)C[C@H]1OCCCC[C@@H](C)Oc2ccc(NS(=O)(=O)c3ccc(F)cc3)cc2C(=O)N([C@@H](C)CO)C[C@@H]1C | inactive
Cc1ccc(S(=O)(=O)Oc2ccc(/N=N/c3ccc(-c4ccc(/N=N/c5c(O)ccc6cc(S(=O)(=O)O)cc(S(=O)(=O)O)c56)c(C)c4)cc3C)cc2)cc1 | inactive
COc1ccc(S(=O)(=O)Nc2ccc3c(c2)CC(=O)N([C@H](C)CO)C[C@@H](C)[C@H](CN(C)Cc2ccncc2)O3)cc1 | inactive
C[C@@H]1CN([C@H](C)CO)C(=O)Cc2cc(NC(=O)Nc3ccc(C(F)(F)F)cc3)ccc2O[C@@H]1CN(C)C(=O)Nc1ccc(F)cc1 | inactive
COCCn1cc2c(n1)[C@H](CNC(=O)COC)OCC2 | inactive
Cc1ccc(S(=O)(=O)Nc2ccc3c(c2)CC(=O)N([C@H](C)CO)C[C@@H](C)[C@@H](CN(C)Cc2ccc(Cl)c(Cl)c2)O3)cc1 | active

Structure (SMILES) | cytotoxicity call
C[C@@H]1CN([C@H](C)CO)C(=O)c2cc(NC(=O)CCN3CCOCC3)ccc2O[C@@H]1CN(C)CC1CC1 | inactive
CN1CCCCC[C@@H]1C(=O)O | inactive
C[C@@H]1CN([C@@H](C)CO)C(=O)c2cc(NC(=O)c3ccccc3)ccc2O[C@@H](C)CCCCO[C@@H]1CN(C)Cc1ccccc1 | inactive
C=CCC[C@@H](Cc1ccc(F)cc1)C(=O)OC[C@@H](Cc1c[nH]c2ccccc12)NC(=O)[C@H](CC=C)CC(=O)N[C@@H](CO)Cc1ccccc1 | inactive
COc1ccc(S(=O)(=O)Nc2ccc3c(c2)C(=O)N([C@@H](C)CO)C[C@H](C)[C@H](CN(C)Cc2ccc(C(F)(F)F)cc2)OCCCC[C@@H](C)O3)cc1 | inactive
CC(C)(C(=O)O)c1ccc(C(O)CCCN2CCC(C(O)(c3ccccc3)c3ccccc3)CC2)cc1.Cl (configuration not stated) | inactive
CC(C)NC(=O)Nc1ccc2c(c1)CC(=O)N([C@@H](C)CO)C[C@@H](C)[C@H](CN(C)Cc1ccc(Oc3ccccc3)cc1)O2 | inactive
COCC(=O)N1C[C@@H](C)[C@H](OC)CN(C)C(=O)c2cc(NC(=O)c3ccc(OC)cc3)ccc2OC[C@H]1C | inactive
Cc1noc(C)c1S(=O)(=O)N(C)C[C@H]1Oc2ccc(NC(=O)Cc3ccccc3)cc2CC(=O)N([C@@H](C)CO)C[C@H]1C | inactive
COCC(=O)N1C[C@H](C)[C@H](OC)CN(C)C(=O)c2cc(NC(=O)c3cc(C)on3)ccc2OC[C@@H]1C | inactive
C[C@@H]1CN([C@H](C)CO)C(=O)c2cc(C#CCN(C)C)cnc2O[C@@H]1CN(C)C(=O)c1ccc2c(c1)OCO2 | inactive
C[C@H]1CN([C@@H](C)CO)S(=O)(=O)c2ccc(-c3cccnc3)cc2O[C@@H]1CN(C)CC1CCOCC1 | inactive
O=C(C[C@@H]1C[C@H]2c3cc(NS(=O)(=O)c4ccc(F)cc4)ccc3O[C@H]2[C@H](CO)O1)NCCN1CCCCC1 | inactive
C[C@@H]1CCCCO[C@@H](CN(C)Cc2ccc(C(=O)O)cc2)[C@@H](C)CN([C@H](C)CO)C(=O)c2cc(NC(=O)CCC(F)(F)F)ccc2O1 | inactive
O=C(c1ccc(Cl)cc1)c1coc2c1cc(O)c1ccccc12 | active
C[C@@H]1CN([C@H](C)CO)C(=O)c2cc(NS(=O)(=O)c3cccs3)ccc2O[C@@H](C)CCCCO[C@@H]1CN(C)C(=O)c1ccccc1 | inactive
COCC#Cc1cnc2c(c1)C(=O)N([C@@H](C)CO)C[C@@H](C)[C@@H](CN(C)S(=O)(=O)c1cn(C)cn1)O2 | inactive
C[C@@H]1CN([C@@H](C)CO)C(=O)c2cccc(NC(=O)Nc3ccc(C(F)(F)F)cc3)c2O[C@H]1CN(C)C(=O)NC1CCCCC1 | active
C[C@H](CO)N1C[C@H](C)[C@H](CN(C)Cc2ccc(C(F)(F)F)cc2)Oc2ccc(NC(=O)CCCCCC(=O)Nc3ccccc3N)cc2CC1=O | inactive
